Assay outcomes from PubChem.
BL2 CD40 inh: inhibitors of CD40-induced NF-kB signaling, primary screen, BL2 cells, luciferase reporter, single point; CD40L-induced, 4 h; inhibition, % at 10 µM; hit rate 0.94% among 83,000;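 active = mean inhibition of at least 50% with a set share of replicates also reaching that level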;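 note: 0% = neutral control wells and 100% = IKK inhibitor VII at 50 µM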
Starred values were filed as active, the others as inactive; [ ] = dose if it differs, or a comment. This excerpt belongs to a sample that is enriched for hits.

SMILES	BL2 CD40 inh
COc1ccc(-c2ccc3c(c2)[C@@H]2[C@@H](CCN2C(=O)C2CCOCC2)[C@@H](CO)N3C)cc1	-37[25 µM]
O=C(c1ccccc1)c1ccc(OCC(O)CNCc2ccc(F)cc2)cc1 (configuration not stated)	10
CCCNC(=O)Nc1ccc2c(c1)OC[C@H](C)N(Cc1cncnc1)C[C@@H](C)[C@@H](OC)CN(C)C2=O	-10[25 µM]
COc1ccc(CNn2c(-c3cccc(C)c3)nc3ccccc3c2=O)cc1OC	-9
CO[C@@H](C(=O)N(C)C[C@@H]1OCc2ccccc2-c2ccccc2C(=O)N([C@@H](C)CO)C[C@H]1C)c1ccccc1	-25[25 µM]
Cn1cnc([N+](=O)[O-])c1S(=O)(=O)Oc1cccc2ccccc12	101*
CC(C)(C)n1nc(-c2cccc3ccccc23)c2c(N)ncnc21	16[25 µM]
c1ccc(-c2ccc([C@H]3[C@H]4CNC[C@@H]3N4Cc3cc(-c4ccccc4)on3)cc2)cc1	-4[25 µM]
CCc1nnc(NC(=O)C2Cc3ccccc3CN2S(=O)(=O)CC)s1 (configuration not stated)	-20
CCS(=O)(=O)c1c([N+](=O)[O-])ncn1C	95*
CC(=O)N(C)C[C@@H]1Oc2ccc(NS(C)(=O)=O)cc2CC(=O)N(C)C[C@@H]1C	6
CCCc1c(C(=O)OCC)[nH]c2c1C(=O)CCC2	5
C[C@@H]1CN([C@H](C)CO)C(=O)c2ccccc2-c2ccccc2CO[C@@H]1CN(C)Cc1ccc(C(=O)O)cc1	-8
Cc1cccc(-c2ccc([C@H]3[C@@H](CO)N4CCCCN(CCC(F)(F)F)C[C@H]34)cc2)c1	-22[25 µM]
N#C[C@@H]1[C@H](c2ccc(C#Cc3ccccc3F)cc2)[C@H](CO)N1C(=O)C1CCCC1	1
CO[C@@H]1CC[C@@H]2CCOc3c(C#N)cccc3C(=O)N(C)C[C@@H](OC)[C@@H](C)C(=O)N(C)C[C@@H]1O2	3[25 µM]
CN1C(=O)c2cc(NC(=O)C3CC3)ccc2OC[C@@H]2O[C@@H](CC(=O)O)CC[C@H]21	14
COc1ccc(NC(=O)Nc2ccc3c(c2)C(=O)N([C@H](C)CO)C[C@H](C)[C@H](CN(C)Cc2ccc(C(F)(F)F)cc2)OCCCC[C@@H](C)O3)cc1	-2
O=C(Cc1cccnc1)N1CC(=O)N2[C@H](C1)[C@@H](c1ccc(C#CC3CCCCC3)cc1)[C@@H]2CO	-6[25 µM]
CC(=O)N(C)C[C@H]1Oc2ccc(NS(C)(=O)=O)cc2C(=O)N(C)C[C@H]1C	-18
CCN(CC)c1ccc(C(NC(=O)C(C)C)c2ccc3cccnc3c2O)cc1 (configuration not stated)	75*
COc1ccc(OCc2cccc(C(=O)NN)c2)cc1	25*
Nc1c(C(=O)N2CCOCC2)sc2nc3c(cc12)CCCC3	69*
CCCCCCCCNc1ncnc2ccccc12	10
CCC(C)NS(=O)(=O)c1ccc(NC(C)=O)cc1 (configuration not stated)	8
SMILES	BL2 CD40 inh
Cc1ccc(NC(=O)c2ccc3c(c2)OCCO3)nc1	64*
CC(=O)N(C)C[C@@H]1Oc2ccc(N(C)C)cc2CC(=O)N(C)C[C@H]1C	3
COc1ccccc1CNC(=O)C[C@H]1C[C@@H]2c3cc(NC(=O)C4CCC4)ccc3O[C@@H]2[C@H](CO)O1	-10[25 µM]
C[C@H](CO)N1C[C@H](C)[C@H](CN(C)C(=O)[C@@H]2CCCN2C)OCc2ccccc2-c2c(n(C)c3ccccc23)C1=O	7[25 µM]
COc1ccc(C#Cc2ccc([C@@H]3[C@@H](CO)N4C(=O)CN(C(=O)NC(C)C)C[C@@H]34)cc2)cc1	13[25 µM]
C[C@H]1CN([C@@H](C)CO)C(=O)c2c(c3ccccc3n2C)-c2ccccc2CO[C@H]1CN(C)C(=O)Nc1ccccc1C(F)(F)F	59*[25 µM]
O=C1Nc2ccccc2CCc2ccccc21	3
CC(C)C(=O)NC(c1ccc([N+](=O)[O-])cc1)c1c(O)ccc2ccccc12 (configuration not stated)	11
Cc1[nH]c2ccccc2c1C(c1ccncc1)N1CCN(c2ccccn2)CC1 (configuration not stated)	-3
N#C[C@H]1[C@@H](c2ccc(C#Cc3ccccc3F)cc2)[C@@H](CO)N1C(=O)C1CCCCC1	29
O=C(Nc1ccc(F)cc1)c1nn(-c2ccccc2)c(=O)cc1Cl	85*
C=C1C(=O)C23C(O)C1CCC2C12CCCC(C)(COC(C)=O)C1C(O)C3(O)OC2 (configuration not stated)	104*
COc1cccc(-c2ccc(C3[C@@H]4CN(S(=O)(=O)c5ccccc5)C[C@H]3N4)cc2)c1 (some centres not stated)	24
